Data reported in PubChem BioAssay (NCATS).
Results filed as inconclusive are left out. The source made the active and inactive calls. Calls follow the shape of the dose curve; as a rule, active = well fitted curve in the direction sought with a large enough effect; inconclusive = small, poorly fitted or top-dose-only effect, or another doubt; inactive = no such curve, though single readings can be large; an effect the other way counts as inactive or inconclusive.

Columns and labels:
[1] = Quantitative High-Throughput drug screen in 47 multiple myeloma cell lines against the NCATS MIPE library collection: Karpas417_ECACC cell viability assay (AID 1918961); settings: Karpas417 myeloma viability, CellTiter-Glo ATP luminescence, 48 h; viability (% of DMSO): at 45.8 µM (top of the series); also: potency is read from the fitted curve at half-maximal effect
Procedure, shortened: (§1)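 CellTiter-Glo ATP luminescence gave viability after 48 h compound treatment at 37C of 500 multiple myeloma cells per well. Normalisation used DMSO-only wells as 100% and media-only wells as 0% viability; primary qHTS of approved and investigational drugs.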

[2] = Quantitative High-Throughput drug screen in 47 multiple myeloma cell lines against the NCATS MIPE library collection: JIM3_ECACC cell viability assay (AID 1918963; also: nearly all actives have a fitted effect of over 35% in size; also: potency is read from the fitted curve at half-maximal effect)
Procedure, shortened: (§2)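 Myeloma cells (500 per well) were exposed to MIPE 4.0 compounds by pin transfer and incubated 48 hours at 37C, 5% CO2. Viability was read as ATP by CellTiter-Glo luminescence, normalised to DMSO (100%) and media-only (0%) wells.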

[3] = Quantitative High-Throughput drug screen in 47 multiple myeloma cell lines against the NCATS MIPE library collection: INA6_PLB cell viability assay (AID 1918965; also: nearly all actives have a fitted effect of over 55% in size; also: potency is read from the fitted curve at half-maximal effect)
Procedure, shortened: as §1

[4] = Quantitative High-Throughput drug screen in 47 multiple myeloma cell lines against the NCATS MIPE library collection: JJN3_DSMZ cell viability assay (AID 1918966; also: nearly all actives have a fitted effect of over 50% in size; also: potency is read from the fitted curve at half-maximal effect)
Procedure, shortened: (§3)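 Luminescent ATP measurement with CellTiter-Glo gives viability, scaled between DMSO-only wells (100%) and media-only wells (0%). Cells, 500 per well, faced library compounds for 48 hours at 37C.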

[5] = Quantitative High-Throughput drug screen in 47 multiple myeloma cell lines against the NCATS MIPE library collection: H1112_PLB cell viability assay (AID 1918967; also: nearly all actives have a fitted effect of over 30% in size; also: potency is read from the fitted curve at half-maximal effect)
Procedure, shortened: as §3

[6] = Quantitative High-Throughput drug screen in 47 multiple myeloma cell lines against the NCATS MIPE library collection: Karpas25_ECACC cell viability assay (AID 1918968; also: nearly all actives have a fitted effect of over 35% in size; also: potency is read from the fitted curve at half-maximal effect)
Procedure, shortened: as §3

[7] = Quantitative High-Throughput drug screen in 47 multiple myeloma cell lines against the NCATS MIPE library collection: KMS12BM_JCRB cell viability assay (AID 1918971); also: nearly all actives have a fitted effect of over 35% in size; also: potency is read from the fitted curve at half-maximal effect
Procedure, shortened: as §3

[8] = Quantitative High-Throughput drug screen in 47 multiple myeloma cell lines against the NCATS MIPE library collection: KMS21BM_JCRB cell viability assay (AID 1918974); settings: ATP luminescence, 48 h; viability: at 45.8 µM (top of the series); also: potency is read from the fitted curve at half-maximal effect
Procedure, shortened: as §3

[9] = Quantitative High-Throughput drug screen in 47 multiple myeloma cell lines against the NCATS MIPE library collection: KMS26_JCRB cell viability assay (AID 1918975); also: nearly all actives have a fitted effect of over 45% in size; also: potency is read from the fitted curve at half-maximal effect
Procedure, shortened: as §3

[10] = Quantitative High-Throughput drug screen in 47 multiple myeloma cell lines against the NCATS MIPE library collection: NCIH929_DSMZ cell viability assay (AID 1918978); also: nearly all actives have a fitted effect of over 35% in size; also: potency is read from the fitted curve at half-maximal effect
Procedure, shortened: (§4)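 ATP-based CellTiter-Glo luminescence after 48 h drug exposure (37 °C, 5% CO2) of 500 myeloma cells per well. DMSO-only wells set 100% viability, media-only wells 0%; MIPE 4.0 library added by pin tool.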

[11] = Quantitative High-Throughput drug screen in 47 multiple myeloma cell lines against the NCATS MIPE library collection: KMS27_JCRB cell viability assay (AID 1918970); also: nearly all actives have a fitted effect of over 30% in size; also: potency is read from the fitted curve at half-maximal effect
Procedure, shortened: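 KMS27_JCRB myeloma cells, 500 per well, exposed 48 h at 37 C, 5% CO2 to MIPE 4.0 compounds. Viability from ATP by CellTiter-Glo luminescence, normalized to DMSO (100%) and medium-only (0%) wells.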

[12] = Quantitative High-Throughput drug screen in 47 multiple myeloma cell lines against the NCATS MIPE library collection: KMS12PE_JCRB cell viability assay (AID 1918972); also: nearly all actives have a fitted effect of over 30% in size; also: potency is read from the fitted curve at half-maximal effect
Procedure, shortened: as §1

[13] = Quantitative High-Throughput drug screen in 47 multiple myeloma cell lines against the NCATS MIPE library collection: MOLP8_DSMZ cell viability assay (AID 1918977); also: nearly all actives have a fitted effect of over 45% in size; also: potency is read from the fitted curve at half-maximal effect
Procedure, shortened: as §4

[14] = Quantitative High-Throughput drug screen in 47 multiple myeloma cell lines against the NCATS MIPE library collection: OCIMY1_PLB cell viability assay (AID 1918979); also: nearly all actives have a fitted effect of over 35% in size; also: potency is read from the fitted curve at half-maximal effect
Procedure, shortened: as §4

[15] = Quantitative High-Throughput drug screen in 47 multiple myeloma cell lines against the NCATS MIPE library collection: MM1S_ATCC cell viability assay (AID 1918980); also: nearly all actives have a fitted effect of over 45% in size; also: potency is read from the fitted curve at half-maximal effect
Procedure, shortened: as §4

[16] = Quantitative High-Throughput drug screen in 47 multiple myeloma cell lines against the NCATS MIPE library collection: KMS20_JCRB cell viability assay (AID 1918973); also: nearly all actives have a fitted effect of over 45% in size; also: potency is read from the fitted curve at half-maximal effect
Procedure, shortened: as §3

[17] = Quantitative High-Throughput drug screen in 47 multiple myeloma cell lines against the NCATS MIPE library collection: MMM1_PLB cell viability assay (AID 1918976)
Procedure, shortened: as §4

[18] = Quantitative High-Throughput drug screen in 47 multiple myeloma cell lines against the NCATS MIPE library collection: KHM11_PLB cell viability assay (AID 1918962); also: nearly all actives have a fitted effect of over 35% in size
Procedure, shortened: as §2

[19] = Quantitative High-Throughput drug screen in 47 multiple myeloma cell lines against the NCATS MIPE library collection: KMM1_JCRB cell viability assay (AID 1918960); also: nearly all actives have a fitted effect of over 30% in size
Procedure, shortened: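 Viability screen: myeloma cells (500/well) incubated 48 h at 37 °C, humidified 5% CO2, with pinned library compounds; CellTiter-Glo added, luminescence read; DMSO wells set 100%, medium-only wells 0%.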

Measured: Potency

CC1=NN=C(c2ccc(N)cc2)c2cc3c(cc2C1)OCO3
active: [1] 20.9 µM | [8] 14.8 µM
inactive: [2] | [3] | [4] | [5] | [6] | [7] | [9] | [10]

CC(C)(O)C(=O)Nc1ccc([N+](=O)[O-])c(C(F)(F)F)c1
inactive: [13] | [14]
active: [3] 7.43 µM | [5] 9.35 µM | [6] 9.35 µM | [11] 14.8 µM | [12] 23.5 µM | [10] 5.26 µM | [15] 9.35 µM

O=C1CCC[C@@H]2[C@H]3CCCN4CCC[C@@H](CN12)[C@@H]34
inactive: [2] | [5] | [11] | [9] | [10]

c1cc2c(cc1[C@H]1OC[C@H]3[C@H]1CO[C@H]3c1ccc3c(c1)OCO3)OCO2
inactive: [2] | [11] | [16] | [13] | [10]

C=CCON=C(C[C@H]1O[C@@H]2O[C@]3(C)CC[C@@H]4[C@H](C)CC[C@@H]([C@H]1C)[C@@]24OO3)[C@H]1O[C@@H]2O[C@]3(C)CC[C@H]4[C@H](C)CC[C@@H]([C@@H]1C)[C@@]24OO3
active: [1] 0.148 µM | [2] 0.372 µM | [4] 0.418 µM | [6] 0.209 µM | [7] 0.148 µM | [16] 0.372 µM | [9] 0.264 µM | [17] 0.187 µM | [13] 0.235 µM | [10] 0.148 µM | [14] 0.187 µM | [15] 0.526 µM

C[C@]12CC[C@H]3[C@@H](CCC4=CC(=O)CC[C@@]43C)[C@H]1CC[C@H]2O
inactive: [18] | [2] | [6] | [11] | [16] | [13] | [10] | [15]

C=C[C@@H]1CN2CCC1C[C@@H]2[C@@H](O)c1ccnc2ccccc12 (stereo not given in full)
active: [3] 23.5 µM | [6] 8.33 µM | [11] 5.26 µM | [7] 23.5 µM | [12] 7.43 µM | [17] 18.7 µM | [10] 18.7 µM | [15] 13.2 µM
inactive: [14]

CC(=O)OCC1=C(C(=O)O)N2C(=O)[C@@H](N)[C@@H]2SC1
active: [11] 7.43 µM
inactive: [2] | [5] | [6] | [13] | [10] | [14]

C=C[C@@H]1CN2CCC1C[C@H]2[C@H](O)c1ccnc2ccccc12 (stereo not given in full)
inactive: [9] | [14]
active: [2] 14.8 µM | [5] 13.2 µM | [7] 23.5 µM | [12] 6.62 µM | [17] 7.43 µM | [10] 14.8 µM | [15] 18.7 µM

C[C@]12CC[C@H](O)CC1=CC[C@H]1[C@H]3CCC(=O)[C@@]3(C)CC[C@@H]12
active: [8] 11.8 µM | [17] 4.69 µM
inactive: [2] | [11] | [13] | [10] | [14]

O=C(NCC1CCOCC1)c1cnc(Nc2ccc(Cl)cc2Cl)nc1C(F)(F)F
inactive: [19] | [9]
active: [3] 18.7 µM | [5] 5.9 µM | [6] 4.69 µM | [17] 20.9 µM | [10] 4.69 µM | [15] 3.32 µM

CC(=O)Nc1ccc(OC[C@](C)(O)C(=O)Nc2ccc([N+](=O)[O-])c(C(F)(F)F)c2)cc1
inactive: [2] | [5] | [9] | [10]

CCN(CC)C(=O)c1ccc(C2=CC3(CCNCC3)Oc3cccc(O)c32)cc1
inactive: [2] | [3] | [6] | [16] | [9] | [13] | [10] | [14]
active: [17] 10.5 µM

CCOC(=O)c1c(C(C#N)=CN)c2ccc(Cl)c(Cl)c2n1C
active: [15] 23.5 µM
inactive: [2] | [11] | [12] | [14]

CC(=O)N(C)c1cccc(-c2ccnc3c(C(=O)c4cccs4)cnn23)c1
active: [1] 23.5 µM | [3] 14.8 µM | [11] 20.9 µM | [17] 2.96 µM
inactive: [2] | [6] | [7] | [8] | [9] | [13] | [14]

CC=C(C)C(=O)O[C@H]1C(C)=C2[C@@H]3OC(=O)[C@@](C)(O)[C@@]3(O)[C@@H](OC(=O)CCC)C[C@](C)(OC(C)=O)[C@@H]2[C@@H]1OC(=O)CCCCCCC
active: [2] 0.264 µM | [4] 0.0469 µM | [5] 0.526 µM | [6] 0.0833 µM | [7] 0.0418 µM | [9] 0.0296 µM | [17] 0.0235 µM | [13] 0.0418 µM | [10] 0.332 µM | [14] 0.105 µM | [15] 0.0187 µM
inactive: [11]

CC=C(C)C(=O)N[C@@H](c1ccccc1)[C@@H](O)C(=O)O[C@H]1C[C@@]2(O)[C@@H](OC(=O)c3ccccc3)[C@@H]3[C@]4(OC(C)=O)CO[C@@H]4C[C@H](O)[C@@]3(C)C(=O)[C@H](OC(C)=O)C(=C1C)C2(C)C
active: [11] 0.0012 µM
inactive: [2] | [3] | [6] | [7] | [16] | [9] | [13] | [10] | [15]
